Screens from PubChem BioAssay.
CYP2C9 inhib – blockers of cytochrome P450 2C9 activity – biochemical, luminescence, ADME assay, primary screen. P11712. CYP2C9 Supersomes, luciferin-H conversion. inhibition, % at 5 µM. 20% of 96,000 active;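 active = blocking of liver enzyme CYP2C9 beyond about 50% at 5 µM, limit read from the data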
CYP2C19 inh – blockers of cytochrome P450 2C19 activity – biochemical, luminescence, ADME assay, primary screen. inhibition, % at 5 µM. P33261. 21% of 96,000 active. CYP2C19 Supersomes, luciferin-H EGE luminescence, 30 min;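 active = CYP2C19 inhibition above a set limit at 5 µM in the primary screen, cut at about 50% in these data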
Target sequence (P33261 whole entry, looked up): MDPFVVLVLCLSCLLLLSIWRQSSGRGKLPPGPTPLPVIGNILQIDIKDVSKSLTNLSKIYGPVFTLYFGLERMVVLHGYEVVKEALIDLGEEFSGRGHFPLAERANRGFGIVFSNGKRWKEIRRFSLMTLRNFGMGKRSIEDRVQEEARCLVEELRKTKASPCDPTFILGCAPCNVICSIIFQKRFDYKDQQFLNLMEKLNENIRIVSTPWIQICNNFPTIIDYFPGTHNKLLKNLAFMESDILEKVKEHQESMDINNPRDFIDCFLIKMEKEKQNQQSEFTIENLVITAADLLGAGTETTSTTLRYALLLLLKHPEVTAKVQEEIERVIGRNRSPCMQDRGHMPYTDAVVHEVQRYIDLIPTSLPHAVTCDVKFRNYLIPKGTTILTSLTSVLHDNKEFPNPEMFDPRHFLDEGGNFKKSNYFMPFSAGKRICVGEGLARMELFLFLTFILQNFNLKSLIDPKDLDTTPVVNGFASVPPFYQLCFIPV
CYP2C19 act – human CYP2C19 activators, primary screen, biochemical, luminescence; recombinant CYP2C19, luciferin-H EGE luminescence; active compounds read high; 0 = fully inhibited enzyme, 1 = untreated enzyme; activation factor at 5 µM; AID 1025, 2008; 96,000 tested, under 10 active; Cytochrome P450 2C19 (Homo sapiens), P33261;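 active = activation factor of at least 2 at 5 µM in the primary screen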
CYP2C9 act – human CYP2C9 activators, primary screen, biochemical, luminescence; Cytochrome P450 2C9 (Homo sapiens), P11712; recombinant CYP2C9, luciferin-H conversion; active compounds read high; factor 1 = untreated enzyme, 0 = blocked; activation factor at 5 µM; 1.4% of 96,000 active;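 active = activation factor of 2 or more for CYP2C9 at a 5 µM dose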
Large screens that a line does not name were inactive. Most compounds without a hit are left out; they make up all but 31% or so of the library.

CCOC(=O)c1cc2sccc2n1CC(=O)Nc1ccc(OC)c(OC)c1	CYP2C19 inh 87
COc1ccc(-n2c(COc3ccc(C)cc3)nnc2SCC(N)=O)cc1	none
CC(C)Nc1oc(Cc2cccc3ccccc23)nc1C#N	CYP2C9 inhib 55.8, CYP2C19 inh 98.9
O=C(C1CCCN(S(=O)(=O)c2cccc3cccnc23)C1)N1CCN(c2ccc(F)cc2)CC1 (stereo not given)	CYP2C19 inh 61.1
Cc1nc(CCNC(=O)Cc2ccc(Cl)cc2)cs1	CYP2C19 inh 56.3
Cc1ccc(Nc2c([N+](=O)[O-])ccc3c2=NC2(CCCCC2)N=3)cc1	none
CC(C)CCn1c(Cl)nc2c1c(=O)n(C)c(=O)n2C	CYP2C19 inh 54.6
COC(=O)c1ccc(CSc2nc3ccccc3c(=O)n2Cc2ccco2)o1	CYP2C9 inhib 100, CYP2C19 inh 97
O=C(CCN1C(=O)C2C3C=CC(C3)C2C1=O)Nc1ccc(F)cc1 (stereo not given)	none
O=C1c2ccccc2C(=O)N1CCOCCN1C(=O)c2ccccc2C1=O	none
O=C(Nc1c(F)c(F)c(F)c(F)c1F)NC1CCCCC1	none
CC1CC(=O)c2cnc(Nc3ccccc3)nc2C1 (stereo not given)	none
O=C(NNC1=C(C(=O)C(F)(F)F)CCC1)c1ccccc1O	CYP2C9 inhib 85
Cc1cc2nc(-c3ccc(SCC(=O)N4CCN(C(=O)c5ccco5)CC4)nc3)[nH]c2cc1C	CYP2C9 inhib 83.8, CYP2C19 inh 72.2
COc1cc(C2C(C(=O)c3ccco3)=C(O)C(=O)N2CCc2ccccc2)ccc1O (stereo not given)	CYP2C9 inhib 54
Cc1c(Cl)cccc1NC(=O)c1cc(C2CC2)on1	CYP2C19 inh 84
Cc1ccc(-c2nc3cc(NS(=O)(=O)c4ccc(C)cc4)ccc3o2)cc1	CYP2C9 inhib 100, CYP2C19 inh 99
CCNC(=O)NC(=O)CSc1cccc(C(F)(F)F)c1	CYP2C19 inh 77
Cn1c(CO)cnc1SCc1ccc([N+](=O)[O-])cc1	CYP2C19 inh 65
CC(C)(C)C(=O)CN1CCN(S(=O)(=O)c2ccc(F)cc2)CC1	none
Cc1nn(Cc2ccccc2Cl)c(C)c1C(=O)Nc1nnc(C2CC2)s1	CYP2C9 inhib 51
O=C1CCCN1c1ccc(S(=O)(=O)Oc2ccc(Cl)cc2)cc1[N+](=O)[O-]	none
O=C(O)c1ccc(NC(CSCc2cccc(F)c2)C(=O)O)c([N+](=O)[O-])c1 (stereo not given)	CYP2C9 inhib 62
CC(=O)Cc1nsc(NC(=O)c2ccc(COc3ccccc3)o2)n1	CYP2C9 inhib 57
O=C(Nc1nc(-c2ccc(-c3ccccc3)cc2)cs1)C1CCCO1 (stereo not given)	none
CCOC(=O)C1=C(CC)OC(N)=C(C#N)C1c1cc(OC)ccc1OC (stereo not given)	CYP2C9 inhib 98, CYP2C19 inh 82
CCOC(=O)c1nnn(-c2nonc2N)c1-c1ccc(OC)cc1	CYP2C9 inhib 80.1, CYP2C19 inh 98.1
COC(=O)c1cc(Br)c(=O)n(-c2cc(C)on2)c1	CYP2C9 inhib 50.4, CYP2C19 inh 58.9
C=CCNCCCCOc1ccc(OCC)cc1	none
Cn1c2c(c3ccccc31)CC/C2=N\O	CYP2C19 inh 79.0
CCOC(=O)c1cc2occc2n1CC(=O)Nc1ccc(OC)cc1OC	none
CCC(=O)Nc1ccc(NC(=O)CSc2nnnn2-c2cccnc2)cc1C	none
Cc1ccccc1CS(=O)(=O)Cc1ccc(C(=O)NCCCN2CCCC2=O)o1	none
COc1ccc(C2/C(=C(/O)c3ccccc3)C(=O)C(=O)N2CCO)cc1 (stereo not given)	none
O=C(c1ccco1)N1CCN=C1SCc1cccc(F)c1	none
COC(=O)c1cc(OC)c(OC)cc1NC(=O)c1c(-c2ccccc2Cl)noc1C	CYP2C9 inhib 56
O=C(c1cn(CC(=O)N2CCCCC2)c2ccccc12)C1CC1	CYP2C19 inh 52
O=C(NC1CCCc2ccccc21)c1cncc(Br)c1 (stereo not given)	none
COc1ccc(NS(=O)(=O)c2ccc3c(c2)Cc2ccccc2-3)cn1	CYP2C9 inhib 88.4
COC(=O)CCC(=O)N1CCc2cc(S(=O)(=O)N3CCc4ccccc43)ccc21	none
CCc1ccc(CNc2ccc(N3CCN(C(C)=O)CC3)cc2)cc1	CYP2C19 inh 56
Cc1nc2nc3c(cn2n1)C(=O)CCC3	none
N#Cc1ccccc1OCC(=O)NC(N)=O	none
COc1ccc(F)cc1S(=O)(=O)N1CCCC(C)C1 (stereo not given)	CYP2C19 inh 67
O=C(COC(=O)c1ccccc1F)c1ccc(-n2nncc2-c2ccco2)cc1	none
CC1(c2ccc(Cl)cc2)NC(=O)N(CC(=O)N2CCCC2)C1=O (stereo not given)	none
COC(=O)COc1ccc(S(=O)(=O)NCc2ccco2)cc1Cl	CYP2C19 inh 57.9
O=S(=O)(c1ccc(Cl)cc1)c1cnc(-c2cccnc2)nc1-c1ccccc1	CYP2C19 inh 52
O=C(CC1NCCNC1=O)Nc1ccc2c(c1)OCO2 (stereo not given)	none
O=C(c1cc(-c2ccncc2)nc2ccc(Br)cc12)N1CCN(c2ccccn2)CC1	CYP2C9 inhib 98, CYP2C19 inh 79
Cc1ccc(C(C(=O)NCc2ccco2)N(Cc2ccco2)C(=O)CNC(=O)c2ccco2)cc1 (stereo not given)	CYP2C19 inh 57.3
Cc1ccc(Cl)cc1N1CCN(C(c2ccc(C#N)cc2)c2nnnn2C2CCCC2)CC1 (stereo not given)	CYP2C9 inhib 56
CCOc1ccc(OCC)c(NC(=O)C2CCCN(S(=O)(=O)c3c(C)n[nH]c3C)C2)c1 (stereo not given)	CYP2C9 inhib 63.5
CCOc1ccc(N2C(=O)c3cccnc3C2Nc2ccc(C)cc2)cc1 (stereo not given)	none
COC(=O)c1cnc2c(C(F)(F)F)cccc2c1OC	none
O=C(COc1ccc2ccccc2c1Br)NNC(=O)Nc1ccccc1	none
CC1(C)CNC(=O)c2sc(N3CCOCC3)nc2C1	none
CC(NC(=O)c1cc(-c2cccs2)on1)c1ccccc1 (stereo not given)	none
Cc1cc(C)c(C#N)c(=N)o1	none
COCCN1C(=O)C(=O)/C(=C(/O)c2ccc(S(=O)(=O)N3CCOCC3)cc2)C1c1ccc(C(C)C)cc1 (stereo not given)	none
C=CCNc1nc(-c2ccc(O)c(C(N)=O)c2)cs1	CYP2C19 inh 75
Cc1cccc(C2CC(c3ccc(Br)cc3)Nc3nc(N)nn32)c1 (stereo not given)	CYP2C19 inh 77
COc1ccc(N2CCN(C(=O)C3CCC(Cn4c(=S)[nH]c5ccccc5c4=O)CC3)CC2)cc1 (stereo not given)	CYP2C9 inhib 81, CYP2C19 inh 83
COc1ccc(NCc2nnc(SCC(=O)c3ccc(OC)cc3)n2C)cc1	none
Cc1nn(-c2nc3ccccc3[nH]2)c(N)c1-c1ccc(Cl)cc1	none
Cc1nnc(SCc2cccc(CSc3nnc(C)s3)c2)s1	none
COC(=O)CC1SC(=O)NC1=Nc1ccc(OC)cc1 (stereo not given)	none
CCN(CC)C(=O)CSC1=C(C#N)C(c2cccs2)C=C(C)N1 (stereo not given)	CYP2C19 inh 60
